# Compound activity: PubChem, several laboratories
# Wee1 stabilizer: inhibitors of human Wee1 degradation; P30291; HeLa Luc-Wee1K328M stability, luciferase luminescence; 100% = proteasome inhibitor MG132 effect; reporter increase, % at 5 µM; 1.2% of 220,000 active;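 active means activation above the mean of all tested compounds plus 3 SD, set per screening run, cut at about 8.8% in these data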;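 further: cells exposed to compound for 20 h before luminescence read; 0% = DMSO alone and 100% = MG132 at 30 µM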
# Target sequence (P30291 whole entry K328M): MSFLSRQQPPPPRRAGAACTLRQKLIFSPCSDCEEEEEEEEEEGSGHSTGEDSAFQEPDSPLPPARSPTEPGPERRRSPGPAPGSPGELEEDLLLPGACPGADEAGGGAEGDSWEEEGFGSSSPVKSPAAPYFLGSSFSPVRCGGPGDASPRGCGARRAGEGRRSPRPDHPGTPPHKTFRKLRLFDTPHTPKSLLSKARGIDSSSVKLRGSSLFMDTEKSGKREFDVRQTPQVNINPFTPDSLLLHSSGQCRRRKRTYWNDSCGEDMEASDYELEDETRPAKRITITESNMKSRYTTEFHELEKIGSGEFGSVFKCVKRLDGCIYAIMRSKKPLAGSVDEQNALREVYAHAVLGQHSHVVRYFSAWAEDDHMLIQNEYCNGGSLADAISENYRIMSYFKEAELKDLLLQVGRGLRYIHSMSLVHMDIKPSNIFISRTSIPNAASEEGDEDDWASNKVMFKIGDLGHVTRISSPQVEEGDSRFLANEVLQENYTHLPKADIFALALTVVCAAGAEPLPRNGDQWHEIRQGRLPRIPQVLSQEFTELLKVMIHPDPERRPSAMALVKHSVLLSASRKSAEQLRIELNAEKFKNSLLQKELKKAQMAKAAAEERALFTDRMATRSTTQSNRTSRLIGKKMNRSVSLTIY
# NF-kB expr up: compounds increasing NF-kB expression in human neuronal cells | NF-kB reporter expression; active compounds read high | fold change at 12.5 µM | 1.6% of 190,000 active; in the data active means fold change above about 3.3
# APP transl inh: APP translation inhibition | inhibition, % at 2 µM | SH-SY5Y APP 5'UTR-luciferase reporter, luminescence | AID 1285 | 0.82% of 190,000 active;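 active means inhibition above a set limit, derived from the sample mean plus 3 SD, cut at about 45% in these data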
# APP 5'UTR act: activates APP 5'UTR luciferase reporter. SH-SY5Y APP 5'UTR luciferase reporter, luminescence; zero percent = DMSO vehicle wells. activation, % at 2 µM. 1% of 190,000 active. AID 1276;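 active means activation above a set limit, based on mean plus 3 SD of controls, cut at about 140% in these data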
# STAT1 act: STAT1 signaling activation. 2.6% of 200,000 active. NIH 3T3 STAT1-luciferase reporter, IFN-gamma, luminescence; 100% = IFN-gamma alone, no compound. AID 932. activation (% of control), % at 5.5 µM;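 active means activation above the screen-wide mean activation plus 3 SD, cut at about 130% in these data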;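 further: raw ratio to IFN-gamma control signal so 100% means no change and 0% no light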
# Hsp70 act: switches on Hsp70 transcription; 0.04% of 200,000 active; HeLa Hsp70 promoter luciferase reporter, luminescence; scaled: vehicle 0, proteasome-inhibitor control 100%; activation, % at 10 µM;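 active means activation above the mean across all tested compounds plus 3 SD, cutoff set per campaign, cut at about 5.5% in these data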;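 further: 100% = MG132 at 30 µM as the positive control and 0% = DMSO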
# Starred values were filed as active, the others as inactive; · = not tested or not shown. Only some compounds are listed: those with a hit (about 4.8% of all), similar ones and a draw of the others.
SMILES,Wee1 stabilizer,NF-kB expr up,APP transl inh,APP 5'UTR act,STAT1 act,Hsp70 act
C=CCn1c(SCc2ccccc2C#N)nnc1-c1cc(Br)ccc1O,10*,0.69,-1,1,103,0
O=C1c2ccccc2C(=O)C1c1ccc(O)cc1,2,3.8*,-48,48,98,0
CC(=O)Nc1sc2c(c1C#N)CCC(C)C2 (configuration not stated),-2,1.3,-17,17,110,0
CCC(C)(C)C1CCC(=NNC(=S)Nc2ccccc2)CC1 (configuration not stated),-1,1.2,-152,152*,93,0
CN1OC(COC(=O)c2ccccc2)CC1c1ccccc1 (configuration not stated),-1,1.3,-19,19,130*,0
CCOC(=O)c1c(C)oc2c1c1c(c3ccccc32)OCN(Cc2cccnc2)C1,1,4.7*,-77,77,106,0
O=C(NCC1CCCO1)C1CCN(C(=O)c2ccc(Cl)cc2)CC1 (configuration not stated),1,1.3,-12,12,102,0
COC(=O)c1cc(-n2cccc2)ccc1N1CCOCC1,1,·,·,·,·,·
COc1ccc(C(=O)N/N=C(\c2ccccc2)c2ccccn2)cc1,2,3.2,78*,-78,100,0
O=[N+]([O-])c1cc2c(c(CSc3ncccn3)c1)OCOC2,-1,1.8,11,-11,114,0
Cn1cccc1/C=N/n1c(-c2ccco2)n[nH]c1=S,2,1.2,3,-3,98,0
COc1cccc(-c2nn(-c3ccccc3)cc2CN(C)Cc2ccno2)c1,-1,0.62,-3,3,100,0
Cc1cccc(NC(=O)/C=C/c2ccc(Cl)cc2)n1,3,1.2,-182,182*,139*,0
CCCOc1ccc(CSc2nc3ccccc3[nH]2)cc1,-2,3.5*,-125,125,92,0
O=C(CSc1nc2ccccc2o1)Nc1nc2ccccc2s1,-3,1.1,-20,20,108,0
O=C(NC(=S)Nc1ccc(CN2CCOCC2)cc1)c1ccco1,10*,·,·,·,·,·
O=C(Cn1cc(SCc2cccc(Cl)c2)c2ccccc21)N1CCOCC1,11*,1.7,16,-16,106,0
Cn1c(=O)[nH]c(=O)c2cc(C(=O)c3cc(F)ccc3O)cnc21,10*,1,-12,12,92,0
COc1cccc(Nc2nnc(SCc3cc([N+](=O)[O-])cc4c3OCOC4)s2)c1,4,1.1,92*,-92,89,0
CC(=O)Nc1ccccc1NC(=O)c1ccccc1,0,1,-9,9,99,-1
O=c1oc(-c2cccs2)nc2sc3c(c12)CCCCC3,-2,·,-77,77,99,0
CC(=O)Nc1cccc(-c2nc3ccc(NC(C)=O)cc3s2)c1,-1,1.8,-71,71,140*,0
COc1ccc(C(O)C(CN2CCOCC2)c2ccccc2)cc1F (configuration not stated),3,0.97,-7,7,109,0
Cc1ccc(/C=N/NC(=O)C(O)c2ccccc2)o1 (configuration not stated),-3,·,·,·,·,·
O=C(Nc1cccnc1)c1cc(-c2ccc3c(c2)OCO3)on1,0,5.5*,-11,11,134*,0
SMILES,Wee1 stabilizer,NF-kB expr up,APP transl inh,APP 5'UTR act,STAT1 act,Hsp70 act
CC12CCC(C(=O)Nc3nccs3)(OC1=O)C2(C)C (configuration not stated),-1,1,-8,8,107,0
COC(=O)N/N=C/c1ccccc1OCc1ccccc1,-1,0.89,-12,12,98,0
CSc1nc(N(C)NC(=O)c2ccccc2)c2ccccc2n1,0,2.4,96*,-96,103,0
Cc1ccc(Nc2nc(-c3ccc(O)c(O)c3)cs2)nc1,2,9.4*,6,-6,136*,-1
Cc1sc2ncnc(OCC(=O)NC(C)C)c2c1C,2,1.2,20,-20,97,0
C/C(=N\NC(=O)c1ccc2c(c1)OCO2)c1ccco1,-1,2.8,-60,60,92,0
Cc1nc2ccc(S(=O)(=O)NCC(=O)Nc3cccc(F)c3)cc2s1,-1,1.2,-23,23,97,0
O=C(Nc1nccs1)c1sc2cc(Cl)ccc2c1Cl,0,3.1,-128,128,146*,0
CCC(=O)Nc1nc2ccccc2n1CCN(CC)CC,-1,0.96,-22,22,96,0
CC1CCCCC1NC(=O)CSc1nnc(CN2CCOCC2)n1C (configuration not stated),-1,1.1,12,-12,92,0
Cn1ncc2c(Nc3ccc4ccccc4c3)ncnc21,5,2.5,-81,81,145*,0
COc1ccc2c(c1)[nH]c1c(=O)n(CCc3cnc[nH]3)cnc12,-1,0.93,-12,12,89,0
CCOCCCn1c(=N)c(C(N)=S)cc2c(=O)n3cccc(C)c3nc21,-1,0.35,7,-7,100,0
C/C(=N\NC(=O)c1ccccc1F)c1ccc2c(c1)Nc1ccccc1S2,2,1.4,-44,44,132*,0
CCS(=O)(=O)c1ccc2c(c1)N(S(C)(=O)=O)CC(C(=O)NCc1ccccc1OC)O2 (configuration not stated),0,1,-6,6,99,0
O=C(NCC1CCCO1)C(c1ccncc1)N(Cc1cccs1)C(=O)Cn1nnc(-c2ccc(F)cc2)n1 (configuration not stated),0,0.59,48*,-48,104,-1
CNC(=O)Nc1ccc2nc(C)oc2c1,3,·,·,·,·,·
Cc1cccc2c1OCC/C2=N\NC(=O)COc1ccccc1Cl,-1,2,-6,6,130*,0
Cc1ccc2nc(N3CCC(C(=O)O)CC3)nc(-c3ccccc3)c2c1,0,0.82,0,0,104,0
Cc1ccccc1C(=O)O/N=C(\N)c1cccc([N+](=O)[O-])c1,0,3.2,-89,89,139*,0
O=C(Nc1sc2c(c1C(=O)O)CCCCC2)c1cccs1,0,1.9,-174,174*,116,0
CCOC(=O)C1CCN(C(=O)c2ccccc2NC(=O)c2ccc(Br)cc2)CC1,5,1.3,10,-10,99,0
Cc1ccc(/C=C/C(=O)Nc2cc(C)on2)cc1,1,2.4,-46,46,133*,0
